Results published in PubChem BioAssay AID1851 (National Center for Advancing Translational Sciences (NCATS), 2009).
Where “and” joins values, the source holds several entries; their conditions need not be identical. Identical values can stand only once. The whole screen tested about 16,000 compounds, of which about 2,600 (16%) were called active. Another 20% or so got no clear call; they are omitted. A selection follows. Unmarked numbers belong to inactive results. Calls follow the shape of the dose curve; as a rule, active = well fitted curve in the direction sought with a large enough effect; inconclusive = small, poorly fitted or top-dose-only effect, or effect the other way; inactive = no such curve, though single readings can be large or run the other way.

What follows are compounds tested against Cytochrome P450 2D6 (Homo sapiens) (UniProt P10635) (assay: Cytochrome panel assay with activity outcomes). Conditions: recombinant CYP, pro-luciferin dealkylation, luminescence, p450-cyp2d6; series mostly up to 57.1 µM.
Chain of Cytochrome P450 2D6 (Homo sapiens) (P10635 whole entry, looked up): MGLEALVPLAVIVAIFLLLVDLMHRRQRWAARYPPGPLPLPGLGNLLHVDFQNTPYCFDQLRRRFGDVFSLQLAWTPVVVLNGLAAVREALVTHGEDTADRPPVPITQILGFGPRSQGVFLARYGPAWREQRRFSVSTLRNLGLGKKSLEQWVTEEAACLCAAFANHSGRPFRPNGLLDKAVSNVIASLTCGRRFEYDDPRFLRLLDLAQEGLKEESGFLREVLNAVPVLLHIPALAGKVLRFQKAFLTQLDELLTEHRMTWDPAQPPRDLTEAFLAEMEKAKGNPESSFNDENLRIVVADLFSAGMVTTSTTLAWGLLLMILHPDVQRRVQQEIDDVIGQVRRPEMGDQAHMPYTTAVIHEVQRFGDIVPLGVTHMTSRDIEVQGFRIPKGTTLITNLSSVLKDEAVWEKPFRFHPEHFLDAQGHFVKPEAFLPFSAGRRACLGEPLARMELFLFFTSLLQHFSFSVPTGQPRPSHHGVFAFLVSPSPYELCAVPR
% is scaled to controls: 0 for no effect and ±100 for the full control effect.

| SMILES | AC50 | activity, negative = inhibition |
| --- | --- | --- |
| CC1CCN(CC(=O)N2c3ccccc3Sc3cc4ccccc4cc32)CC1 | 3.98 µM (active) |  |
| CN1CCN(C(=O)C(C(=O)c2ccc(F)cc2)n2ccccc2=O)CC1 (configuration not stated) | inactive |  |
| Cn1c(=S)c2[nH]c(SCc3cccnc3)nc2n(C)c1=O |  | 14% [at 11.4 µM] |
| O=c1c(-c2cccs2)nc2cnc(N3CCOCC3)nc2n1-c1ccccc1 | inactive |  |
| CCCn1c(=O)c2[nH]c(C3CCCC3)nc2n(CCC)c1=O | inactive |  |
| Cc1cccc(N(C)S(=O)(=O)c2ccc3[nH]c(=O)c(=O)[nH]c3c2)c1 | inactive |  |
| C[C@H](c1ccccc1)N1C(=O)[C@H]2[C@@H]3[C@H](O)[C@H](O)CC(=O)[C@H]3CC[C@H]2C1=O |  | 4.75% [at 11.4 µM] |
| Cc1cc(C)n(-c2cc(N3CCN(C(=O)c4ccc(C(C)(C)C)cc4)CC3)ccc2[N+](=O)[O-])n1 | inactive |  |
| CCCCOC1(c2ccccc2)OC(=O)c2ccccc21 (configuration not stated) | inactive |  |
| COc1ccc(/C=C(\C#N)C(=O)NCC2CCCO2)cc1OC (configuration not stated) | inactive |  |
| CCc1cc2c(nc1CC)CCN(CC/C(C)=N/OCC[C@@H]1C=C[C@H](OC(C)=O)[C@H](COC(C)=O)O1)C2 |  | -5.93% [at 11.4 µM] |
| CCOC(=O)[C@H](CCc1ccccc1)N[C@@H](C)C(=O)N1CCC[C@H]1C(=O)O | inactive |  |
| CCOC(=O)c1ccc2nc(C)c(CCC(C)=O)c(Cl)c2c1 | inactive |  |
| CC[C@H]1C2=C3C(CC[C@H]4C(OCc5ccc(F)cc5C(F)(F)F)OC[C@](C)([C@@H]34)N(C(=O)OC(C)(C)C)C2)C(COC(C)=O)C1COC(C)=O (some centres not stated) | inactive |  |
| Cc1ncc([N+](=O)[O-])n1CC(=O)NCc1ccccc1 | inactive |  |
| Cn1c(=O)n(C)c2cc(/C=N/n3cnnc3)ccc21 | inactive |  |
| COc1ccc(-n2c(C)cc(C=O)c2C)cc1Cl | inactive |  |
| CN(C)c1ccc(NC(=O)c2cccc(N3C(=O)C4C5C=CC(C5)C4C3=O)c2)cc1 (configuration not stated) | inactive |  |
| CN1CCN(c2ncc3ncc(=O)n(-c4ccccc4)c3n2)CC1 | inactive |  |

| SMILES | AC50 | activity, negative = inhibition |
| --- | --- | --- |
| CC(=O)c1c(N=CN(C)C)nc(C)nc1-c1ccccc1 | inactive |  |
| CC(C)(C)N(NC(=O)c1ccccc1)C(=O)c1cccc(C(=O)N(NC(=O)c2ccccc2)C(C)(C)C)c1 | inactive |  |
| CCOC(=O)CCN1C(=O)[C@H]2[C@H]3[C@H](O)[C@H](O)C/C(=N/OC/C=C(\C)CCC=C(C)C)[C@@H]3CC[C@@H]2C1=O |  | 0.883% [at 11.4 µM] |
| Cc1nn(-c2ccccc2)c2c1C(c1ccc(O)c(O)c1)N1C(=N2)C(Nc2ccccc2)=Nc2ccccc21 (configuration not stated) | inactive |  |
| CC(C)(C)C(=O)NC(=S)NCCc1ccccc1 | inactive |  |
| O=C(O)[C@@H]1[C@@H](C(=O)NCc2ccncc2)[C@@H]2C=C[C@@H]1O2 |  | -9.91% [at 11.4 µM] |
| CC1Cc2ccccc2N1C(=O)C1CCCCN1S(=O)(=O)c1ccccc1 (configuration not stated) | inactive |  |
| CCCN(CCC)C(=O)[C@@H](CCC(=O)O)NC(=O)c1ccccc1 | inactive |  |
| CCNC(=S)NNC(=O)c1cc(C)on1 | inactive |  |
| O=C(CCS(=O)(=O)c1cccs1)N1CCN(c2ccc(F)cc2)CC1 | 20 µM (active) |  |
| CC1=C(C(=O)N2CCCCCC2)C2(CCC(C)CC2)OC1=O (configuration not stated) | inactive |  |
| Cc1sc(=NC(=O)c2ccco2)n(C)c1-c1ccccc1 | inactive |  |
| Fc1cc2nc(-c3ccncc3)[nH]c2cc1F | 12.6 µM (active) |  |
| COC(=O)CNC(=O)/C=C/c1ccc(OC)cc1 | inactive |  |
| O=C(O)[C@@H](O)[C@@H](O)[C@@H](O[C@H]1O[C@@H](CO)[C@@H](O)[C@@H](O)[C@@H]1O)[C@@H](O)CO |  | 0.496% [at 25.6 µM] |
| CCC[C@H](Sc1nc(N)nc2nc[nH]c12)C(=O)O |  | 1.31% [at 11.4 µM] |
| COc1ccc(S(=O)(=O)n2ccc(-c3cnc(-c4ccccc4)s3)n2)cc1 | inactive |  |
| O=C(SCc1cccc2ccccc12)c1ccc(Cl)cc1 |  | -11.2% [at 11.4 µM] |
| COc1ccccc1-c1nnc(SCc2nc3ccccc3s2)n1C | inactive |  |

| SMILES | AC50 | activity, negative = inhibition |
| --- | --- | --- |
| C[C@@H]1Cc2ccccc2N1NC(=O)c1ccc(Cl)c(S(N)=O)c1 (some centres not stated) | inactive |  |
| O=C1C[C@@H](O)[C@@H](O)[C@H]2[C@@H]3C(=O)N(c4cccc(Oc5ccccc5)c4)C(=O)[C@@H]3CC[C@H]12 |  | -10.1% [at 11.4 µM] and -0.87% [at 11.4 µM] |
| N#Cc1c(N)nc2c(c1-c1cccc(O)c1)CCCCCC2 | inactive |  |
| CCOc1ccc(C(=O)CCC(=O)O)cc1 | inactive |  |
| COc1ccc(-n2c(N)c(C(=O)NCc3ccco3)sc2=S)cc1 | inactive |  |
| COc1ccc(N2CCc3c(C)nc4c(OC)cc(OC)cc4c32)c(OC)c1 | 0.1 µM (active) |  |
| Cc1nc2cncnc2n(C2CC2)c1=O | inactive |  |
| Cc1cccc(CSCCNC(=O)c2ccc(N(C)S(=O)(=O)c3ccccc3)cc2)c1 | 3.98 µM (active) |  |
| O=c1cnc2cnc(N3CCOCC3)nc2n1C[C@H]1CCCO1 | inactive |  |
| CCCN1C[C@H](CSC)C[C@H]2c3cccc4[nH]cc(c34)C[C@@H]21 | 0.1 µM (active) |  |
| COc1ccc(/C=N/NC(=O)c2ccccc2)cc1CN1CCN(c2ccc(F)cc2)CC1 | 25.1 µM (active) |  |
| Cc1cc(C)c(C#N)c(SCc2cc3c(cc2Cl)OCO3)n1 | 8.91 µM (active) |  |
| COc1cccc(/C=N/NC(=O)CSc2nnc(C)n2-c2ccccc2)c1O | inactive |  |
| O=S(=O)(O)[C@@H](c1ccccc1)[C@@H](O)c1ccccc1 |  | 4.68% [at 11.4 µM] |
| COc1cccc(Nc2nc(-c3ccc(O)cc3)cs2)c1 | 8.91 µM (active) |  |
| Cc1ccc(SCCNC(=O)c2ccc(C)c(S(=O)(=O)Nc3ccccc3C)c2)cc1 | 7.94 µM (active) |  |
| OC[C@@H](O)COc1cccc2ccccc12 | inactive |  |
| C=CCn1c(=O)c2c(nc(Br)n2Cc2ccccc2Cl)n(C)c1=O | inactive |  |
| FC(F)(F)c1ccccc1-c1nccc(N2CCNCC2)n1 | inactive |  |
